LmPK inh – LmPK (Leishmania mexicana) enzyme inhibition; hit rate 0.37% among 290,000; Q27686; Potency, µM (highest dose often 57.5 µM), for inactives: top-dose activity change, negative = inhibition, actives largely listed as inhibitors; purified LmPK, Kinase-Glo ATP luminescence, 1 h; further: potency means the concentration at half of the fitted maximal effect; on the % scale 0 is the no-effect control and ±100 the full control effect
Target sequence (Q27686 whole entry, looked up): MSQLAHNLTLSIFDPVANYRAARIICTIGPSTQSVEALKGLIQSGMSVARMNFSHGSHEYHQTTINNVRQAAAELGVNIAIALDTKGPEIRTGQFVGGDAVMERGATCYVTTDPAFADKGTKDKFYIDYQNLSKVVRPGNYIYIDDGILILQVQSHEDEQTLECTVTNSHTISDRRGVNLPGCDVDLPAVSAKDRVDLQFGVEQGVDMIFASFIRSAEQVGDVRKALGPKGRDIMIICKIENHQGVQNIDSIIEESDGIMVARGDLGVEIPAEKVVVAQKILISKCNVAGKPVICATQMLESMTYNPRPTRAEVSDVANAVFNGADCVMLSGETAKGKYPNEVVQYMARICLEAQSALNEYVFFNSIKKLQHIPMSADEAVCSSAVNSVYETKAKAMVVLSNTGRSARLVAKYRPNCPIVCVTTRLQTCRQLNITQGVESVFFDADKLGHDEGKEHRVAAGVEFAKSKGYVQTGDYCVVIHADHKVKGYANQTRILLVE
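In 50 mM imidazole pH 7.2 with 7 mM MgCl2, LmPK (0.1 nM) turned over PEP (0.5 mM) and ADP (0.1 mM) for 1 h at room temperature. Luciferase read-out of ATP.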
Cycloheximide cs – counter-screen for Shiga toxin inhibitors: cycloheximide protein synthesis inhibition; cell reporter, cycloheximide protein synthesis inhibition counterscreen; max response, %; hit rate 12% among 300,000; AID 2314; in the data active means max response mostly above about 13%, no sharp cut-off; inactive means mostly below about 14%; further: read at 38.3 µM for the half of the compounds with a filed dose; 0% is about no effect
Pf growth 96h – inhibits malaria parasite growth, 96 h | P. falciparum luciferase reporter growth, 96 h | Potency, µM (titrated, usually from 28.7 µM), for inactives: at the top dose activity change, negative = inhibition, most hits filed as inhibitors | hit rate 6.9% among 320,000; further: potency means the concentration at half of the fitted maximal effect; on the % scale 0 is the no-effect control and ±100 the full control effect
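Compounds incubated with erythrocytes infected by luciferase-expressing P. falciparum (2% hematocrit, 0.05% parasitemia final) for 96 hours, 37 C in 5% CO2. Growth inhibition scored as decreased luciferase luminescence.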
Pf growth 48h – inhibits P. falciparum growth in the first generation, 48 h | P. falciparum luciferase growth in erythrocytes, 48 h | Potency, µM (titrated, usually from 28.7 µM), without a hit: top-dose activity change, negative = inhibition, usual class: inhibitors | hit rate 5.9% among 310,000; further: potency means the concentration at half of the fitted maximal effect; on the % scale 0 is the no-effect control and ±100 the full control effect
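Parasite viability was followed by luminescence of a genomically integrated firefly luciferase. Cultures held 0.1% parasitemia at 2% hematocrit (final), incubated under 5% CO2 at 37 C.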
Shiga toxin inh – inhibitors of Shiga toxin in Vero cells; Vero cells, Shiga toxin protein synthesis inhibition reporter; inhibition, % at 38.7 µM; hit rate 9.2% among 290,000; AID 2315; in the data active means inhibition mostly above about 28%, no sharp cut-off; inactive means mostly below about 43%; further: 0% is about no effect
* marks the source's active call; other numbers are inactive results; i = inactive; ? = inconclusive; . = no result given; + = active, no number; [ ] = another dose, or the depositor's remark. Hits are enriched below; roughly 22% of the tested compounds scored in any of these assays. Unless noted, the call rests on the fitted dose curve; in most records, active means well fitted inhibition curve with a large enough effect; inconclusive means small, poorly fitted or top-dose-only effect, or another doubt; inactive means no such curve, though single readings can be large or run the other way.

SMILES	LmPK inh	Cycloheximide cs	Pf growth 96h	Pf growth 48h	Shiga toxin inh
CC1CCN(C(=O)Cn2nnc(-c3ccc(N)cc3)n2)CC1	-6.0%	1.2	-29.8%	26.4%	-2.6
O=[N+]([O-])c1ccc(O)c(/C=N/Nc2nc3ccccc3[nH]2)c1	-0.3%	19.4*	75.7%	2.33µM*	8.8
CC1CCN(S(=O)(=O)CCNC(=O)c2ccccc2)CC1	.	.	10.3%	?	.
CC(C)(O)c1[nH]c2ccc(C#N)cc2c1C(C)(C)O	0.0%	-3.3	-4.3%	23.9%	-6.2
CCOc1cc(C=O)ccc1OCCn1c([N+](=O)[O-])cnc1C	3.7%	-1.5	5.5%	-13.2%	-3.9
COCCC1CCCCN1C(=O)c1cc(COc2ccc(C)nc2)on1 (stereo not drawn)	9.0%	48.9*	?	-12.3%	45.0
Cc1ccc(-c2cc(C(=O)N3CCCCCC3)no2)cc1	-2.7%	48.0*	?	254.8%	102.1*
O=C(CC(c1ccccc1)c1cc(Cl)ccc1O)N1CCOCC1 (stereo not drawn)	0.7%	-4.0	-32.5%	11.4%	-7.6
C/C(=N\NC(=O)CNc1cccc(C(F)(F)F)c1)c1ccc(Br)cc1	-0.4%	4.0	-15.9%	14.1%	-3.6
Cc1ccc(C)c(-c2nnc(NC(=O)CCS(=O)(=O)c3ccc(F)cc3)o2)c1	.	.	-1.4%	11.2%	.
CCCn1c(SCC(=O)Nc2cccc(NC(C)=O)c2)nnc1C(C)C	-3.7%	1.7	4.15µM*	10.8%	-12.2
NS(=O)(=O)c1ccc(CNS(=O)(=O)c2cccc3nonc23)cc1	12.1%	-2.9	44.1%	5.8%	-6.2
N#CCc1nn(Cc2ccc(F)cc2)c(=O)c2ccccc12	6.0%	-1.6	1.3%	7.5%	-3.7
O=C(Nc1ccccc1F)Nc1ccc([N+](=O)[O-])cc1Cl	-3.6%	9.8*	16.4%	62.7%	29.0*
CC(=O)c1ccc(NC(=O)C2C3C=CC(O3)C2C(=O)O)cc1 (stereo not drawn)	-2.2%	13.0	0.3%	-6.3%	5.9
Cc1nnc(-c2cccc(Br)c2)c2cn(-c3ccc(Br)cc3)nc12	-0.5%	-5.6	2.62µM*	?	-20.1
Cc1ccc(-n2c(-c3ccccc3)c[n+]3c2CCC3)cc1	1.0%	3.4	0.738µM*	1.04µM*	-8.0
O=C(/C=C/c1cccnc1)c1ccc(O)cc1	-13.3%	12.6*	-9.3%	?	8.4
COc1ccc(N(C(=O)COc2ccc(C)cc2)S(=O)(=O)c2ccc(C)cc2)cc1	-0.6%	-1.4	7.8%	-1.8%	-13.7
Cc1cc(/C([O-])=C(/C(=S)Nc2ccccc2)[n+]2ccccc2)c(C)n1-c1ccccc1	-6.1%	29.5*	?	.	43.7
O=C(NN=C1CCCC1)c1cccc(Br)c1	1.0%	25.8*	15.1%	7.3%	86.6*
COc1cc(/C=N/Nc2cc(C)nc(N)n2)ccc1O	0.1%	13.3	?	-30.5%[0.00184 µM]	35.6*
COc1cc2c(cc1NC(=O)COC(=O)c1ccccc1)oc1ccccc12	0.8%	5.4	32.3%	4.5%	-5.1
Cc1cc(C(=O)COC(=O)c2ccc(O)cc2)c(C)n1CC1CCCO1 (stereo not drawn)	-2.0%	58.6*	288.1%	286.8%	107.0*
Cc1ccc(-n2ncc3c(SCC(=O)NNC(=O)c4ccco4)ncnc32)cc1	9.4%	-1.2	?	16.7%	6.1
SMILES	LmPK inh	Cycloheximide cs	Pf growth 96h	Pf growth 48h	Shiga toxin inh
COc1ccc(S(=O)(=O)NNC(=O)C23CC4CC(CC(C4)C2)C3)cc1[N+](=O)[O-]	.	.	-1.6%	18.7%	.
CN1C(=O)C(=O)/C(=C(/O)c2ccccc2)C1c1ccc([N+](=O)[O-])cc1 (stereo not drawn)	3.8%	1.7	?	17.2%	-7.4
CCCN1CCC(NC(=O)CCc2nnc(Cc3cc(OC)ccc3OC)o2)CC1	3.4%	-1.7	-4.1%	-10.8%	-5.4
Cc1ccc(Cn2ncc3c(N4CCN(c5ccccc5C)CC4)ncnc32)cc1	4.5%	1.7	?	13.1µM*	-3.9
Clc1ccc(Nc2ccc(-n3ccnc3)nn2)cc1Cl	1.7%	1.6	1.85µM*	2.62µM*	22.3
CCOc1ccc(OCCSc2ccc(S(=O)(=O)N3CCN(C)CC3)cn2)cc1	.	.	14.7µM*	?	.
COc1cc(SC)ccc1C(=O)Nc1ccon1	-2.7%	33.7*	?	108.8%	60.0*
O=c1[nH]c(C2CCCN(S(=O)(=O)c3ccccc3)C2)nc2c1nnn2Cc1ccccc1F (stereo not drawn)	2.1%	-0.6	10.2%	10.4µM*	-2.7
COc1ccc(S(=O)(=O)n2nc(-n3c(C)ccc3C)c3c(F)cccc32)cc1OC	-2.2%	5.4	?	5.86µM*	1.3
Cc1ccc(/C=C(\C#N)C(=O)Nc2c(C)cccc2C)s1	7.4%	-1.3	7.38µM*	.	-19.2
CCOc1ccc(/C=N/N2C(=O)C(CC(=O)Nc3ccc(F)cc3F)SC2=NC)cc1OC (stereo not drawn)	0.8%	-2.0	11.7µM*	11.7µM*	-18.0
Nc1nccnc1C(=O)OCC(=O)NCCc1ccc(S(N)(=O)=O)cc1	.	.	4.1%	9.5%	.
Cc1cc(CCC(=O)O)c(C)cc1CCC(=O)O	0.2%	-2.7	?	5.86µM*	21.1
O=c1[nH]c(C2CCCN(S(=O)(=O)c3ccccc3)C2)nc2c1nnn2Cc1ccccc1 (stereo not drawn)	5.9%	-0.6	-39.9%	10.4µM*	-6.6
c1ccc2c(-c3[nH]ncc3CNCCCn3ncc4ccccc43)cccc2c1	0.8%	-1.0	12.1%	14.7µM*	4.8
Cc1ccc(NC(=O)CS(=O)CC(=O)NC23CC4CC(CC(C4)C2)C3)cc1 (stereo not drawn)	-9.1%	-4.9	6.2%	-3.2%	-3.8
Cn1cc(CNC(=O)/C=C/c2ccc(Cl)cc2)cn1	-1.4%	1.3	-1.4%	7.9%	6.4
CC1(C)S[C@@H]2[C@H](NC(=O)[C@H](N)c3ccccc3)C(=O)N2[C@H]1C(=O)OC1OC(=O)c2ccccc21 (stereo partly drawn)	.	.	10.8%	10.8%	.
CCn1nc(C)c(CN2CCCC(CNS(=O)(=O)c3ccc(OC)cc3)C2)c1C (stereo not drawn)	-10.9%	21.1	?	9.1%	-22.6
CC(C)CC(=O)C1CCCN(C(=O)c2ccc3oc(Cc4ccccc4)nc3c2)C1 (stereo not drawn)	1.6%	10.5	17.6%	14.4%	-5.8
COC(=O)C1(Cc2cc(-c3cccnc3)no2)CCN(C(=O)OC(C)(C)C)CC1	1.1%	10.0*	10.4µM*	?	12.4
S=C(NCC1CCCO1)N1CCN(Cc2ccccc2Cl)CC1 (stereo not drawn)	0.0%	-1.1	0.3%	-4.8%	5.2
Cc1onc(-c2ccccc2)c1C(=O)NCCc1ccc(S(N)(=O)=O)cc1	2.6%	5.2	-1.5%	-16.8%	-12.6
CCn1c(N2CCN(CC(=O)c3c(C)n(C)c4ccccc34)CC2)nc2c1c(=O)[nH]c(=O)n2C	9.3%	-2.3	1.31µM*	.	-11.2
CCN(CC)c1ccc2nc3ccc(N)cc3[n+](-c3ccccc3)c2c1	.	.	?	0.294µM*	.
COC(=O)c1ccccc1NC(=O)CSc1ccccc1	-5.8%	1.1	0.3%	-19.9%	24.8
CC1=NN(C(=O)c2ccc(C)cc2)C(O)(C(F)(F)OC(F)(F)F)C1 (stereo not drawn)	2.7%	31.2*	?	?	71.8*
Cc1cc(O)c(CN(C)C)c2c1C(=O)/C(=C/c1ccco1)O2	-1.0%	-1.8	5.22µM*	6.57µM*	-9.1

Screening results as filed in PubChem BioAssay.
